Tests used:
[1] = target: T1, Aspartate--tRNA(Asp/Asn) ligase (Mycobacterium tuberculosis (strain ATCC 25618 / H37Rv)) (UniProt P9WFW3); test: Assay for Asp RNA synthetase-1 from Mycobacterium tuberculosis; format: functional; set-up: scale not given: direction of the effect not stated beside the values; conditions: 30 µM; also: in the data most compounds retested in dose-response had high values
T1 sequence (whole entry): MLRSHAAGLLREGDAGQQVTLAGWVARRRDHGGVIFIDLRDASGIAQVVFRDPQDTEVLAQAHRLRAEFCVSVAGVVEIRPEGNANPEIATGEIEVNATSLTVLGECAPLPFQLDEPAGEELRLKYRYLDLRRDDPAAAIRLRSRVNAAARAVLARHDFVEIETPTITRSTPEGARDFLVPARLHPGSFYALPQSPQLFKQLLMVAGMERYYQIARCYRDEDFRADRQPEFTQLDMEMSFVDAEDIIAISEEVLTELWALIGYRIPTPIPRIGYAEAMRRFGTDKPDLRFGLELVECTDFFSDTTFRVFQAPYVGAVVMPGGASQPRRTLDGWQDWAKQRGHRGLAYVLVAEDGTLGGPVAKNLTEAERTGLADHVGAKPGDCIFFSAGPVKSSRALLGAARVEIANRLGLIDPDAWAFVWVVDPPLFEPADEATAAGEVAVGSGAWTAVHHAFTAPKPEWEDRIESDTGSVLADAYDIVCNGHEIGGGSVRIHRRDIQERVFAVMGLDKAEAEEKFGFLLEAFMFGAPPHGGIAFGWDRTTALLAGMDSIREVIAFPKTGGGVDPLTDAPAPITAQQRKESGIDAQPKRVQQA

[2] = target: Shiga toxin 2 (Escherichia coli O157:H7) (UniProt P09385+P09386); test: E. coli 0.157:H7 Shiga Toxin SOP - stx2 screening assay; format: functional; set-up: scale not given: direction of the effect not stated beside the values; conditions: 30 µM

CO[C@H]1CN(C(=O)c2ccc3oc(C)cc3c2)CC[C@@]12CCCO2
Percent Effect [1]: 1.12% | Percent Effect [2]: 7.39%

Cc1ccc(CNCc2nnc3n2CC(C(F)(F)F)CC3)cc1 (configuration not stated)
Percent Effect [1]: -6.08% | Percent Effect [2]: -16%

Cn1cc(CN2CCc3onc(COc4cccnc4)c3C2)cn1
Percent Effect [1]: -6.13% | Percent Effect [2]: -65.9%

CN1CCN(C(=O)c2ccc(=O)n(C)c2)Cc2ccccc21
Percent Effect [1]: -5.51% | Percent Effect [2]: -29.2%

Cc1cc(C[S+]([O-])CC(=O)Nc2c(C)cccc2C)no1 (configuration not stated)
Percent Effect [1]: -6.04% | Percent Effect [2]: 17%

O=C(CS(=O)(=O)CC1CCCCC1)NC1CCCCNC1=O (configuration not stated)
Percent Effect [1]: -4.37% | Percent Effect [2]: -23%

COC(=O)C(c1cc(F)ccc1F)N(C)C(=O)c1csnn1 (configuration not stated)
Percent Effect [1]: 3.92% | Percent Effect [2]: -19.1%

O=C(O)c1ccc(S(=O)(=O)Nc2ccc(Cl)c(F)c2)c(F)c1
Percent Effect [1]: -0.533% | Percent Effect [2]: -14.1%

CN(C)C(=O)N1CCOCC2(CCN(c3ccccn3)C2)C1 (configuration not stated)
Percent Effect [1]: 1.11% | Percent Effect [2]: -15.4%

Cc1[nH]ncc1CCCNC(=O)Nc1ccc(C#N)cc1
Percent Effect [1]: 0.993% | Percent Effect [2]: -61.3%

CN(Cc1ncc[nH]1)CC(c1cccs1)N1CCOCC1 (configuration not stated)
Percent Effect [1]: -3.41% | Percent Effect [2]: 4.34%

Cn1cc(C(=O)CC2CCCN2C(=O)c2cncc3ccccc23)cn1 (configuration not stated)
Percent Effect [1]: -4.82% | Percent Effect [2]: -3.94%

Cc1ccc(-c2nc(CN3CCc4nn(C)c(=O)cc4C3)no2)cc1
Percent Effect [1]: 5.81% | Percent Effect [2]: -0.113%

COC(=O)c1ccc(N2CCN(CCC(=O)NC(N)=O)C(C)C2)cc1 (configuration not stated)
Percent Effect [1]: 3.04% | Percent Effect [2]: 25.6%

O=C(NCCc1ccccn1)NC1CCN(c2ncccn2)CC1
Percent Effect [1]: 1.19% | Percent Effect [2]: -12.3%

Cc1cc(CN2CCN(c3ccc4nncn4n3)C(C)C2)no1 (configuration not stated)
Percent Effect [1]: -3.98% | Percent Effect [2]: -29.9%

Cc1ccc([C@@H]2CN(S(=O)(=O)N(C)C)C[C@H]2N(C)C)cc1
Percent Effect [1]: 2.81% | Percent Effect [2]: 5.3%

CN(C)c1ncccc1CNC(=O)N1CCCC1CN1CCCCC1 (configuration not stated)
Percent Effect [1]: -2.19% | Percent Effect [2]: -17.9%

CNC(=O)CC1CCN(Cc2nc(-c3ccc(SC)cc3)oc2C)CC1
Percent Effect [1]: -1.17% | Percent Effect [2]: -3.87%

Cc1cc(NC(=O)CN2CCn3c(nnc3C3CC3)C2)n(C)n1
Percent Effect [1]: -5.68% | Percent Effect [2]: 19.6%

Cn1cccc1CNC(=O)N(CCO)C1CCCc2ccccc21 (configuration not stated)
Percent Effect [1]: -1.95% | Percent Effect [2]: -4.96%

c1ccc(CN2CC[C@@H]3O[C@H](COCc4ccncc4)CC[C@@H]32)nc1
Percent Effect [1]: -0.574% | Percent Effect [2]: -18%

CC(C)(C)NC(=O)CNC(=O)CCc1ccccc1Br
Percent Effect [1]: 0.279% | Percent Effect [2]: -3.39%

Cc1nc(CN2CCc3cncnc3C2)oc1C
Percent Effect [1]: -1.67% | Percent Effect [2]: -14.4%

CCc1cnc(CN(C)C2CCN(CCc3ccccn3)C2)o1 (configuration not stated)
Percent Effect [1]: 0.0557% | Percent Effect [2]: -7.08%

OCC1CCCN1c1cc(NCc2ccc(Cl)s2)ncn1 (configuration not stated)
Percent Effect [1]: 0.451% | Percent Effect [2]: -31.6%

Cc1nc(C2CCCN(C(=O)c3ccco3)C2)no1 (configuration not stated)
Percent Effect [1]: -1.47% | Percent Effect [2]: -1.79%

Cn1c(Cn2ccnc2)nnc1C1CCN(Cc2cccnc2N)CC1
Percent Effect [1]: -2.34% | Percent Effect [2]: -12.5%

CCOCC1CC2(CCN(C(=O)c3ccccn3)CC2)CO1 (configuration not stated)
Percent Effect [1]: 0.961% | Percent Effect [2]: 5.8%

Cc1ccc(Cl)cc1N1CCC(CNC(=O)CC(F)(F)F)C1 (configuration not stated)
Percent Effect [1]: -1.19% | Percent Effect [2]: -45.5%

O=C1OCCN1CCOc1nc(-c2ccccc2Cl)no1
Percent Effect [1]: -7.33% | Percent Effect [2]: -14.8%

COc1ccc(F)cc1C(C(=O)O)N1CCSCC1 (configuration not stated)
Percent Effect [1]: 4.05% | Percent Effect [2]: 9.21%

CN(C)c1cc(C(=O)N2CCN(c3cnccn3)CC2)ccn1
Percent Effect [1]: -1.5% | Percent Effect [2]: 3.8%

CCc1nc(C2CCCN2C(=O)c2nccnc2N)no1 (configuration not stated)
Percent Effect [1]: -4.3% | Percent Effect [2]: 8.58%

CN(Cc1nccs1)c1nc(-c2ccccn2)nc2c1CCNCC2
Percent Effect [1]: 2.26% | Percent Effect [2]: -12.4%

Cc1ccc(N2CCN(C(=O)COc3nccc(C)n3)CC2)nn1
Percent Effect [1]: -6.35% | Percent Effect [2]: -50.4%

COCc1nn(C(C)C)c2c1CCN(Cc1ccc(C)s1)C2
Percent Effect [1]: -3.6% | Percent Effect [2]: -26.4%

Cc1ccc2c(c1)C1(CC2)CCN(c2nncs2)CC1
Percent Effect [1]: 1.71% | Percent Effect [2]: 6.27%

Cc1ccc(Cl)cc1N1CCC(CNC(=O)CCn2ccnc2)C1 (configuration not stated)
Percent Effect [1]: -2.41% | Percent Effect [2]: -19.4%

COCCO[C@H]1CCN(C(=O)c2ccc[nH]2)[C@H]1Cc1ccncc1
Percent Effect [1]: -0.0147% | Percent Effect [2]: -2.78%

Cc1n[nH]c(C2CN(C(=O)c3ccco3)CCO2)n1 (configuration not stated)
Percent Effect [1]: 2.88% | Percent Effect [2]: 5.26%

Cc1cc(N2CCC(N(C)C(=O)Nc3ccccc3)CC2)nc(C)n1
Percent Effect [1]: 7.13% | Percent Effect [2]: -20.7%

CC(OCC(F)(F)F)C(=O)N1CCCCC1 (configuration not stated)
Percent Effect [1]: 1.09% | Percent Effect [2]: -2.39%

CC(=O)NCC(=O)N1CCN(CC2CC2)c2ncccc2C1
Percent Effect [1]: -4.63% | Percent Effect [2]: -0.0207%

O=C(c1cnco1)N1CCCC(Cc2cccc3ncccc23)C1 (configuration not stated)
Percent Effect [1]: 3.23% | Percent Effect [2]: -27.4%

OCCn1nccc1C1CCN(CCCOc2ccc(F)cc2)CC1
Percent Effect [1]: 1.85% | Percent Effect [2]: 4.26%

COc1cccc(CNc2c(C)cnc3c2c(=O)n(C)c(=O)n3C)c1
Percent Effect [1]: -3.02% | Percent Effect [2]: -31.1%

CC(=O)N1CC(=O)N(c2ccccc2)CC12CCN(Cc1nccs1)C2 (configuration not stated)
Percent Effect [1]: 7.34% | Percent Effect [2]: -17.5%

COc1ccc(-c2nnc(SC(C)C(=O)NCC(C)C)[nH]2)c(OC)c1 (configuration not stated)
Percent Effect [1]: 7.67% | Percent Effect [2]: 8.94%

COc1ncccc1NC(=O)NCC(O)c1ccc(F)cc1F (configuration not stated)
Percent Effect [1]: 4.06% | Percent Effect [2]: -0.623%

CC(C)C(=O)N1CCN(Cc2csc(-c3ncccn3)n2)CC1
Percent Effect [1]: -4.22% | Percent Effect [2]: 0.445%
